Measurements published in PubChem BioAssay (NCATS).
Records with an inconclusive call do not appear. Entries that show only a call come without a potency. Active and inactive are the calls of the source. Calls follow the shape of the dose curve; as a rule, active = well fitted inhibition curve with a large enough effect; inconclusive = small, poorly fitted or top-dose-only effect; inactive = flat fitted curve, though single readings scatter.

Experiments:
Assay in all cases: qHTS profiling for inhibitors of Plasmodium falciparum proliferation (AID 504749); also: nearly all actives have a fitted effect of over 60% in size
Conditions in all cases: P. falciparum in erythrocytes, SYBR Green DNA, 72 h; series mostly up to 28.7 µM
FAB9 = system: FAB9
Procedure, shortened: (§1)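 In a 72 h erythrocytic culture (37 C, humidified, 5% CO2) at 2.5% hematocrit and 0.3% starting parasitemia, compounds were tested; SYBR Green I in detergent lysis buffer stained parasite DNA overnight.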

HB3 = system: HB3
Procedure, shortened: as §1

ICS = system: ICS
Procedure, shortened: as §1

JCK = system: JCK
Procedure, shortened: as §1

N140 = system: N140
Procedure, shortened: as §1

P93_24 = system: P93_24
Procedure, shortened: as §1

P94_40 = system: P94_40
Procedure, shortened: as §1

PAD = system: PAD
Procedure, shortened: as §1

PC15 = system: PC15
Procedure, shortened: as §1

GB4 = system: GB4
Procedure, shortened: as §1
Potency is read from the fitted curve at half-maximal effect.

Structure (SMILES): CC(=O)Oc1c(C)cc(OCC(O)CNC(C)C)c(C)c1C (stereo not drawn)
- Potency (FAB9): inactive
- Potency (HB3): inactive
- Potency (ICS): inactive
- Potency (JCK): inactive
- Potency (N140): inactive
- Potency (P93_24): inactive
- Potency (P94_40): inactive
- Potency (PAD): inactive
- Potency (PC15): inactive

Structure (SMILES): O=S(=O)(O)c1cc(O)c2c(N=Nc3ccc(Nc4ccccc4)c4c(S(=O)(=O)O)cccc34)cc(S(=O)(=O)O)cc2c1
- Potency (FAB9): inactive
- Potency (GB4): inactive
- Potency (HB3): inactive
- Potency (JCK): inactive
- Potency (PAD): inactive

Structure (SMILES): Cc1ccccc1OCC(O)CNCCOc1ccc(C(N)=O)cc1 (stereo not drawn)
- Potency (FAB9): inactive
- Potency (HB3): inactive
- Potency (ICS): inactive
- Potency (JCK): inactive
- Potency (N140): inactive
- Potency (P93_24): inactive
- Potency (P94_40): inactive
- Potency (PAD): inactive
- Potency (PC15): inactive

Structure (SMILES): Clc1cc(Cl)c(OCC#CI)cc1Cl
- Potency (GB4): 10.7 µM (active)
- Potency (ICS): 7.94 µM (active)
- Potency (N140): 10 µM (active)
- Potency (P93_24): 7.94 µM (active)
- Potency (P94_40): 11.2 µM (active)
- Potency (PAD): 11.2 µM (active)

Structure (SMILES): O=C1CSC2(CCN(CCCN3c4ccccc4Sc4ccc(Cl)cc43)CC2)N1
- Potency (FAB9): inactive
- Potency (GB4): 16.9 µM (active)
- Potency (ICS): 12.6 µM (active)
- Potency (JCK): inactive
- Potency (P93_24): 8.91 µM (active)

Structure (SMILES): COC(=O)[C@H]1[C@H]2CC3c4[nH]c5ccccc5c4CCN3C[C@@H]2CC[C@@H]1O (stereo partly drawn)
- Potency (FAB9): inactive
- Potency (HB3): inactive
- Potency (ICS): inactive
- Potency (JCK): inactive
- Potency (N140): inactive
- Potency (P93_24): inactive
- Potency (PAD): inactive
- Potency (PC15): inactive

Structure (SMILES): COC(=O)C1=C(C#N)NC(C)=C(C(=O)OC(C)C)C1c1cccc([N+](=O)[O-])c1 (stereo not drawn)
- Potency (HB3): 10 µM (active)
- Potency (ICS): 7.94 µM (active)
- Potency (N140): 7.94 µM (active)
- Potency (P93_24): 12.6 µM (active)
- Potency (PAD): 10 µM (active)
- Potency (PC15): 10 µM (active)

Structure (SMILES): COc1cc(-c2ccc(-[n+]3nc(-c4ccccc4)nn3-c3ccc([N+](=O)[O-])cc3)c(OC)c2)ccc1-[n+]1nc(-c2ccccc2)nn1-c1ccc([N+](=O)[O-])cc1
- Potency (GB4): 12 µM (active)
- Potency (ICS): 8.91 µM (active)
- Potency (P94_40): 10 µM (active)

Structure (SMILES): CCOc1ccc(N=Nc2ccc(N)cc2N)cc1
- Potency (FAB9): inactive
- Potency (HB3): inactive
- Potency (JCK): inactive
- Potency (N140): inactive
- Potency (PC15): inactive

Structure (SMILES): CC1=C(/C=C/C(C)=C/C=C/C(C)=C/CO)C(C)(C)CCC1
- Potency (FAB9): inactive
- Potency (ICS): 7.08 µM (active)
- Potency (JCK): inactive
- Potency (N140): 8.91 µM (active)

Structure (SMILES): O=CCCCC=O
- Potency (FAB9): inactive
- Potency (ICS): 7.08 µM (active)
- Potency (JCK): inactive
- Potency (N140): inactive
- Potency (P94_40): inactive
- Potency (PAD): inactive
- Potency (PC15): inactive

Structure (SMILES): CCCCC(CC)COC(=O)CC(C(=O)OCC(CC)CCCC)S(=O)(=O)O (stereo not drawn)
- Potency (GB4): inactive

Structure (SMILES): CN1C(=O)CN2CCc3ccccc3C2c2cc(Cl)ccc21 (stereo not drawn)
- Potency (FAB9): inactive
- Potency (HB3): inactive
- Potency (JCK): inactive
- Potency (P94_40): inactive
- Potency (PC15): inactive

Structure (SMILES): CN=C(NC#N)Nc1ccc(C2=NNC(=O)C[C@@H]2C)cc1
- Potency (FAB9): inactive
- Potency (HB3): inactive
- Potency (ICS): inactive
- Potency (JCK): inactive
- Potency (N140): inactive
- Potency (P93_24): inactive
- Potency (P94_40): inactive
- Potency (PAD): inactive
- Potency (PC15): inactive

Structure (SMILES): Nc1c(Br)cc(Br)cc1CNC1CCC(O)CC1 (stereo not drawn)
- Potency (FAB9): inactive
- Potency (HB3): inactive
- Potency (JCK): inactive
- Potency (N140): inactive
- Potency (P93_24): inactive
- Potency (P94_40): inactive
- Potency (PAD): inactive
- Potency (PC15): inactive

Structure (SMILES): CCOC(=O)C1=CC2(CC)CCCN3CCc4c(n1c1ccccc41)C32 (stereo not drawn)
- Potency (FAB9): 7.94 µM (active)
- Potency (HB3): 12.6 µM (active)
- Potency (ICS): 10 µM (active)
- Potency (N140): 8.91 µM (active)
- Potency (P93_24): 7.94 µM (active)
- Potency (P94_40): 12.6 µM (active)
- Potency (PAD): 11.2 µM (active)
- Potency (PC15): 11.2 µM (active)

Structure (SMILES): CC[C@@]1(O)C(=O)OCc2c1cc1n(c2=O)Cc2cc3c([N+](=O)[O-])cccc3nc2-1
- Potency (GB4): 6.75 µM (active)
- Potency (ICS): 5.01 µM (active)
- Potency (N140): 8.91 µM (active)
- Potency (P93_24): 7.94 µM (active)
- Potency (P94_40): 5.01 µM (active)

Structure (SMILES): CN(C)CCCN1c2ccccc2C(C)(C)c2ccccc21
- Potency (FAB9): inactive
- Potency (HB3): inactive
- Potency (JCK): inactive
- Potency (PAD): inactive

Structure (SMILES): CO[C@H]1C[C@@H]2CC[C@@H](C)[C@@](O)(O2)C(=O)C(=O)N2CCCC[C@H]2C(=O)O[C@H]([C@H](C)C[C@@H]2CC[C@@H](OCCO)[C@H](OC)C2)CC(=O)[C@H](C)/C=C(\C)[C@@H](O)[C@@H](OC)C(=O)[C@H](C)C[C@H](C)/C=C/C=C/C=C/1C
- Potency (GB4): 1.69 µM (active)
- Potency (HB3): 2 µM (active)
- Potency (ICS): 0.501 µM (active)
- Potency (JCK): 10 µM (active)
- Potency (N140): 1 µM (active)
- Potency (P93_24): 1.41 µM (active)
- Potency (P94_40): 2 µM (active)
- Potency (PAD): 1.41 µM (active)
- Potency (PC15): 3.16 µM (active)

Structure (SMILES): O=C(Nc1cccc(C(F)(F)F)c1)c1cc(Br)cc(Br)c1O
- Potency (ICS): 8.91 µM (active)
- Potency (JCK): 10 µM (active)
- Potency (N140): 11.2 µM (active)

Structure (SMILES): CCCCC(=O)O[C@]1(C(=O)CO)[C@H](C)C[C@H]2[C@@H]3CCC4=CC(=O)C=C[C@]4(C)[C@@]3(F)[C@@H](O)C[C@@]21C
- Potency (FAB9): inactive
- Potency (HB3): inactive
- Potency (JCK): inactive
- Potency (P94_40): inactive
